Out of some 5,500 compounds screened, about 2,000 (36%) were called active. About 18% were inconclusive and are not listed. Cut-off read from the data, not from the text of the source: active = normalized growth mostly below about 0.91 (no sharp cut-off); inconclusive = no clear call, values can overlap the other calls; inactive = mostly above about 0.92. Some of the results follow.
Test: chemical genetic growth profiling, strain panel (AID 1159580);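 note: tested at 20 µM; growth read once vehicle control cultures reached saturation at 30 °C; 1 = growth at the plate median or of vehicle wells; lower values mean less growth of the strain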
Conditions: S. cerevisiae deletion strains, growth OD

Measured: normalized growth

NC(=O)CCC(N)C(=O)O (configuration not stated)
inactive: locus YAL013W, strain DEP1, active compounds read low 1.02 | locus YAL040C, strain CLN3, active compounds read low 0.998 | locus YCL061C, strain MRC1 (second series), active compounds read low 1 | locus YDR150W, strain NUM1, active compounds read low 0.999 | locus YDR363W, strain ESC2, active compounds read low 1.01 | locus YER002W, strain NOP16, active compounds read low 1.02 | locus YGR229C, strain SMI1, active compounds read low 1.04 | locus YJR075W, strain HOC1, active compounds read low 1.01 | locus YMR263W, strain SAP30, active compounds read low 0.997 | locus YNL128W, strain TEP1, active compounds read low 0.987 | locus YNL153C, strain GIM3, active compounds read low 0.99 | locus YNL175C, strain NOP13, active compounds read low 0.996 | locus YNL197C, strain WHI3, active compounds read low 0.997 | locus YNL224C, strain SQS1, active compounds read low 0.993 | locus YNL322C, strain KRE1, active compounds read low 1.01 | locus YOR083W, strain WHI5 (second series), active compounds read low 1.01 | locus YPL055C, strain LGE1, active compounds read low 1.03
